# Laboratory results from the supplement of paper PMC6555819.
# How the values were obtained:
# Test in all cases: PBM binding z-score (relative to random genomic background probes); higher = stronger binding; sequences stand for … in GC…GCGATTGACAGCGTAGAATGAAGG
# [1] = tested on: PPARg:RXRa DBDmut IVT, anti-RXR (DBD mutation: RXRa K156A/R161A, NR concentration 270 nM, RXRa partner concentration 90 nM)
# Method in brief: (§1)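 Binding buffer was PBS pH 7.4 with 2% milk, 0.02% Triton X-100, 1 mM DTT, 0.2 mg/mL BSA and 0.4 mg/ml salmon testes DNA. In it, ligand-free nuclear receptor dimers were incubated 1 h on custom Agilent 4×180K protein-binding microarrays carrying double-stranded probes. Antibodies against each partner (one per run) detected binding, and z-scores were calculated against random background probes after regression normalization of scanned fluorescence.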
# [2] = tested on: PPARg:RXRa IVT, anti-PPARg (NR concentration 270 nM, RXRa partner concentration 90 nM)
# Method in brief: as §1
# [3] = tested on: PPARg DBDmut:RXRa IVT, anti-PPARg (DBD mutation: PPARg1 K132A/R137A, NR concentration 270 nM, RXRa partner concentration 90 nM)
# Method in brief: as §1
# [4] = tested on: PPARg DBDmut IVT, anti-PPARg (DBD mutation: PPARg1 K132A/R137A, NR concentration 270 nM)
# Method in brief: as §1
# [5] = tested on: PPARg homodimer (NR concentration 180 nM)
# Method in brief: as §1
# [6] = tested on: PXR:RXRa (NR concentration 270 nM, RXRa partner concentration 90 nM)
# Method in brief: as §1
# [7] = tested on: PXR homodimer (NR concentration 270 nM)
# Method in brief: as §1
# [8] = tested on: RARa:RXR (NR concentration 270 nM, RXRa partner concentration 90 nM)
# Method in brief: as §1
# [9] = tested on: RARa homodimer (NR concentration 270 nM)
# Method in brief: as §1
# [10] = tested on: RARb:RXRa (NR concentration 270 nM, RXRa partner concentration 90 nM)
# Method in brief: as §1
# [11] = tested on: RARb homodimer (NR concentration 270 nM)
# Method in brief: as §1
# [12] = tested on: RARg:RXRa (NR concentration 270 nM, RXRa partner concentration 90 nM)
# Method in brief: as §1
# [13] = tested on: RARg homodimer (NR concentration 270 nM)
# Method in brief: as §1
# [14] = tested on: RXRa DBDmut IVT, anti-RXR (DBD mutation: RXRa K156A/R161A, NR concentration 90 nM)
# Method in brief: as §1
# [15] = tested on: RXRa homodimer (NR concentration 180 nM)
# Method in brief: as §1
# [16] = tested on: THRa:RXRa (NR concentration 90 nM, RXRa partner concentration 90 nM)
# Method in brief: as §1
# [17] = tested on: THRa homodimer (NR concentration 90 nM)
# Method in brief: as §1
# [18] = tested on: VDR:RXRa (NR concentration 270 nM, RXRa partner concentration 90 nM)
# Method in brief: as §1
# [19] = tested on: VDR homodimer (NR concentration 270 nM)
# Method in brief: as §1
Sequence,PBM binding z-score [1],PBM binding z-score [2],PBM binding z-score [3],PBM binding z-score [4],PBM binding z-score [5],PBM binding z-score [6],PBM binding z-score [7],PBM binding z-score [8],PBM binding z-score [9],PBM binding z-score [10],PBM binding z-score [11],PBM binding z-score [12],PBM binding z-score [13],PBM binding z-score [14],PBM binding z-score [15],PBM binding z-score [16],PBM binding z-score [17],PBM binding z-score [18],PBM binding z-score [19]
TAGCCTAGGTCATTCAGGGGCCAATATAGAAAGC,1.85,2.85,0.373,1.2,2.49,3.08,0.116,4.05,0.318,3.93,3.51,6.6,4.84,2.06,3.15,3.85,0.878,3.77,2.13
ACTATTAGTTAAGACGAGGGCAACCGATAGGTTG,-0.356,0.422,0.81,0.924,0.44,0.642,0.645,0.641,1.02,0.967,1.34,0.59,0.902,0.459,0.55,1.85,0.204,0.464,0.991
GCTAGCAGGCCATTTTGGTCACTCAATGACGGGC,0.582,-0.122,-1.08,-1.4,-1.14,-0.775,-0.836,-0.995,-1.3,0.0531,0.0226,-0.296,0.212,-0.337,-0.426,-0.234,-0.974,-0.816,-0.748
CAAACTAGGTCAAGAGGGCAAAGTCCGCTTCCCG,8.35,8.37,4.28,1.48,3.42,2.98,0.703,3.96,1.19,4.53,4.13,5.73,5.4,1.86,4.07,3.04,1.03,3.46,1.78
TCGAGTAGGTTACCATTGGGGCATTCAGCTTTCT,3.26,2.88,-0.0492,-0.763,-0.00669,0.0838,-0.677,0.409,-0.577,0.817,0.675,0.565,0.217,0.45,0.293,0.633,-0.238,0.0183,-0.46
AGAACGAGGGCACGCTGAGTTTATAGCAGAGTAG,4.28,3.85,1.13,0.317,0.761,3.96,2.87,1.28,-0.418,2.63,1.45,2.31,2.32,2.18,1.5,2.15,-0.111,3.94,4.06
CGTCCAAGGTCATAGGAGGTCAGTTAAGACAGAT,3.03,4.5,0.532,0.526,3.95,6.47,4.13,5.73,1.43,5.36,5.16,6.57,7.05,4.09,6.19,5.3,3,6.3,4.11
ATCTCTAGTTAACAAGTTCAGTGAAAGAGAGGAC,0.0329,0.697,1.35,1.03,0.961,1.81,2.1,0.902,1.15,1.49,1.64,1.07,1.06,1.03,0.676,1.12,0.867,2.52,2.76
CGTCCAAGGTCAATGCTAGGTCAGAGAAAGCATT,3.57,3.92,0.456,-0.0823,4.96,4.85,1.92,5.99,1.27,5.25,5.02,7.59,7.07,3.6,6.03,4.58,3,4.76,2.77
CTACCAAGCTGAACAAGGTCGTTGATTACTATTC,0.107,-0.452,0.163,0.158,0.308,1.39,1.02,1.31,0.561,0.523,1.13,0.311,0.109,1.3,0.787,1.86,1.46,1.51,2.1
TAGCCTAGGTCAGATCGGGCCCGTATACGCTATA,0.295,1.06,-0.496,-0.614,-0.129,0.189,-0.808,1.16,-0.649,3.02,1.94,2.58,3.06,-0.297,1.37,2.39,0.0174,0.22,-0.316
CTCGAAAGGTCGGTCGAGGTGAGTATACGGATAA,0.299,1.21,0.0612,-0.418,0.551,3.08,-0.312,2.59,-0.801,3.2,2.4,3.1,3.3,0.728,2.47,5.04,0.386,2.25,0.0425
CCAGACAGGTGTAAGGTAACTCAGTCTGGTACGC,-0.423,-0.31,-0.287,-0.728,0.365,-0.318,-0.0688,-0.0779,-0.14,-0.403,-0.201,-0.0982,-0.292,0.0922,-0.0847,1.59,1.21,0.0147,0.39
TCAGACAGGTGAAGGTAACTCCGGTACGCAGTCG,2.59,1.09,-0.276,-0.342,0.498,0.475,-0.04,0.651,0.0905,1.1,0.814,0.458,0.575,1.28,1.11,1.28,0.325,0.726,-0.191
ATATGCAGGTTAAGGGTCATTCAGGTTGGTTCGC,3.94,5.19,0.744,1.06,2.9,5.48,1.82,6.03,1.71,3.6,3.97,4.66,3.52,2.24,6.59,3.64,1.26,5.68,4.45
CAAACTAGGTCAAGAGGTCAAAGTCCGCTTCCCG,8.49,8.35,2.14,1.19,6.92,6.2,2.86,7.83,3.01,5.53,5.9,8.2,8.13,2.89,8.25,4.44,2.61,6.26,4.47
CCAAACAGGTGAAAGGTAACTCAGTCTGGTACGC,3.27,4.15,0.615,0.037,1.17,1.01,0.17,2.3,1.21,1.21,0.802,1.11,0.696,0.223,1.99,0.954,0.0389,0.991,0.206
CGAACTAGGTCCTCCAGGACAGTGAATACATTGA,3.46,2.42,0.246,-0.00333,-0.188,-0.555,-0.316,-0.262,-0.913,-0.0568,-0.151,0.0122,0.149,0.211,0.00298,1.41,0.816,-0.247,-0.221
AATATTAGTTGAGACGAGGGCAACCGATAGGTTG,0.326,0.882,0.648,0.786,1.36,1.71,1.48,1.4,2.43,1.26,1.28,0.902,0.922,0.47,0.883,2.64,0.504,1.01,1.73
CGAAGTAGGTCATTGACAGGACAGTGAATAGTAA,8.42,8.66,3.43,2.58,2.08,2.16,0.395,2.66,0.16,3.58,2.74,4.83,4.36,2.27,2.94,2.64,0.373,2.62,1.07
ATCTCTATGTAACCAAGTTCAGTGAATGCCGAAC,-0.0629,0.707,0.85,1.12,0.121,1.66,1.51,0.419,0.407,0.755,1.28,0.518,0.659,0.924,0.314,0.659,0.156,2.22,2.31
CTCGTAAGGTCGGTTGAGGTGAGTATACGGATAA,0.0738,0.679,-0.123,0.104,0.333,2.72,0.279,1.82,-0.0631,2.29,1.99,1.89,2.09,1.26,1.44,5.11,2.39,1.75,0.937
ACAATGAGGTTAAGATCAGGGAAACAGAATACAT,1.93,1.78,1.53,1.8,1,1.35,0.672,1.97,1.24,1.95,0.906,2.33,1.7,1.33,2.53,2.51,0.954,1.3,0.941
CCAAGTTGGTCAAGGTCACACACGCTATAGGTAC,2.97,3.8,0.633,0.94,3.54,4.6,4.77,4.56,1.99,4.27,4.47,5.04,5.36,2.86,5.31,4.06,4.34,4.79,4.56
CTCGAAAGATCGGTTGAGGTGAGTATACGGATAA,-0.303,0.165,0.37,0.142,-0.353,-0.0362,-0.0981,0.657,-0.222,0.00694,-0.106,-0.00103,-0.0275,-0.15,0.118,3.31,0.715,-0.152,-0.316
CTCGAAATGTCGGTTGAGGTGAGTATACGGATAA,-0.0159,0.503,0.298,0.408,0.0152,0.0277,-0.637,0.341,-0.1,0.334,0.344,0.0589,0.341,0.0185,0.114,3.31,1.36,-0.148,0.263
CCTGCTGGGCCAAGGTCATTGATCAGTCAAAGCA,0.105,1.18,-1.48,-1.47,2.84,3.79,1.84,3.92,-0.536,3.48,3.19,3.79,2.93,1.26,3.54,3.49,2.22,3.06,2.48
CATACAGCGTCAGCTAGGCCAGAGTAGGGACGGC,-0.164,-0.272,-0.28,0.0344,-0.557,-1.3,-0.659,-0.799,-0.655,-0.287,-0.506,-0.321,-0.175,-0.697,-0.412,-0.637,-0.62,-0.851,-0.797
CCTCGGAGGACAACAGGAGGCCAGAGCTGCCAGA,-0.393,-0.707,-0.633,-1.31,-0.602,-0.549,-0.283,-0.45,-0.398,1.07,0.662,0.553,1.08,-0.152,-0.394,0.476,-0.155,-0.504,-0.208
TTACCAAGGTGAGCTGACGTCGTTGATCCAACTC,0.771,1.43,-0.733,-0.641,-0.886,-0.363,-0.913,-0.1,-1.03,0.866,-0.0202,0.00493,0.0726,-0.698,0.32,0.839,-0.28,-0.477,-1.04
